Inconclusive results are not listed. Active and inactive are the calls of the source. Calls follow the shape of the dose curve; as a rule, active = well fitted curve in the direction sought with a large enough effect; inconclusive = small, poorly fitted or top-dose-only effect, or another doubt; inactive = no such curve, though single readings can be large; an effect the other way counts as inactive or inconclusive.
Tests used:
[1] = Cellular Toxicity (caspase-3) N2a (AID 665); conditions: N2a cells, luminescence, normalized: DMSO 0%, 10 µM staurosporine 100%; series mostly up to 92.2 µM;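 also: compound exposure lasted 16 h at 37 °C before readout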
Procedure, shortened: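 Caspase-3/7 activation, measured as increased luminescence from aminoluciferin release, is quantified in mouse N2a cells exposed to compounds for 16 h. Values are normalized to DMSO and 10 uM staurosporine, with AC50 derived by Hill modelling.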

[2] = Cellular Toxicity (caspase-3) NIH 3T3 (AID 666); conditions: NIH 3T3 caspase-3 activation, apoptosis/toxicity, 0% DMSO, 100% is 100 µM tamoxifen; series mostly up to 92.2 µM;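 also: caspase signal read after 16 h compound exposure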
Procedure, shortened: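 Cells were plated at 1000 per well and incubated 5 hr at 37°C, then compound was added for 16 hr. Caspase-Glo 3/7 reagent followed for 20 min at room temperature before luminescence was read.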

[3] = Cellular Toxicity (caspase-3) Renal Proximal Tubule (AID 667); conditions: renal proximal tubule cells; series mostly up to 91.7 µM;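 also: cells exposed to compound for 16 hours at 37 °C before detection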
Procedure, shortened: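 Primary rat proximal tubule cells, 1000/well, 5 h plating at 37 °C, then compound 16 h at 37 °C. Caspase-Glo 3/7 reagent, 1 h RT, luminescence. Normalized to DMSO (basal) and 10 uM staurosporine (100%); Hill-fit AC50.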

[4] = target: Cytochrome P450 3A4 (Homo sapiens) (UniProt P08684); assay: qHTS Assay for Inhibitors and Substrates of Cytochrome P450 3A4 (AID 884); conditions: recombinant CYP3A4, Luciferin-PPXE luminescence; series mostly up to 57.1 µM; also: nearly all actives have a fitted effect of over 50% in size
Procedure, shortened: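 Luminescent readout of luciferin produced by CYP3A4 (20 nM) dealkylation of Luciferin-PPXE, 25 uM (its KM). NADPH-driven reaction ran 60 min at RT after 10 min compound preincubation; data scaled to 57 uM ketoconazole as 100% inhibition.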

[5] = Cell Viability - LYMP2-001 (AID 921); conditions: LYMP2-001 lymphoblastoid cell viability; series mostly up to 92.2 µM; also: nearly all actives have a fitted effect of over 70% in size
Procedure, shortened: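 Human lymphoblastoid cells (Coriell), 2500 per well, were preincubated 5 hr at 37 C, then exposed to compounds in complete medium for 24 hr at 37 C. Cellular ATP was read by CellTiter-Glo luminescence; AC50 from Hill fits of concentration-response data.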

[6] = MultiTox-Fluor Cytotoxicity Assay - LYMP1-001 - Dead Cells (AID 946); conditions: LYMP1-001 lymphoblastoid cells, dead-cell protease fluorescence; series mostly up to 92.2 µM
Procedure, shortened: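 Cytotoxicity as increased dead-cell protease fluorescence (bis-AAF-R110, 485/520 nm), read 60 min after MultiTox-Fluor reagent. Human lymphoblastoid line exposed 16 h; Hill-fitted AC50, with DMSO as 0% and 15 uM tetraoctylammonium bromide as 100%.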

[7] = MultiTox-Fluor Cytotoxicity Assay - LYMP1-001 - Live Cells (AID 947); conditions: LYMP1-001 lymphoblastoid cells, live-cell protease fluorescence viability; series mostly up to 92.2 µM
[8] = Cell Viability - LYMP1-002 - Assay at 16 hr (AID 948); conditions: LYMP1-002 lymphoblastoid cell viability; series mostly up to 92.2 µM
Procedure, shortened: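 Human lymphoblastoid cells (LYMP1-002), 2500/well, were preincubated 5 hr at 37 C, then exposed to compounds for 16 hr at 37 C in complete medium. Cellular ATP was read by CellTiter-Glo luminescence after 30 min at room temperature; AC50 from Hill fits.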

[9] = MultiTox-Fluor Cytotoxicity Assay - LYMP1-002 - Live Cells (AID 955); conditions: LYMP1-002 lymphoblastoid live-cell protease fluorescence viability; series mostly up to 46.1 µM
Procedure, shortened: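 Cells were seeded at 2500 per well and incubated 5 hr. Compounds were then added for 16 hr at 37 C, followed by MultiTox-Fluor reagent for 60 min at room temperature and fluorescence reading of viable-cell protease signal.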

[10] = MultiTox-Fluor Cytotoxicity Assay - LYMP1-002 - Dead Cells (AID 960); conditions: LYMP1-002 lymphoblastoid cells, dead-cell protease fluorescence; series mostly up to 46.1 µM; also: nearly all actives have a fitted effect of over 60% in size
Procedure, shortened: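 Cells were plated, rested 5 hr, then treated with compound dilution series for 16 hr at 37 C. After adding substrate reagent and 60 min at room temperature, dead-cell protease fluorescence gave concentration-response curves fitted by the Hill equation.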

[11] = MultiTox-Fluor Cytotoxicity Assay - LYMP1-003 - Live Cells (AID 962); conditions: LYMP1-003 lymphoblastoid cells, MultiTox-Fluor live-cell protease fluorescence; series mostly up to 92.2 µM;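 also: cytotoxic hits lower the live-cell protease signal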
Procedure, shortened: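 Acute cytotoxicity is scored as a drop in live-cell protease activity in human lymphoblastoid LYMP1-003 cells after 16 hr compound exposure at 37 C. AC50 values come from Hill-equation modelling of concentration-response data.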

[12] = Cell Viability - LYMP1-003 - Assay at 24 hr (AID 963); conditions: LYMP1-003 lymphoblastoid cell viability; series mostly up to 92.2 µM
Procedure, shortened: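 Cytotoxicity is scored as a concentration-dependent fall in ATP-linked luciferase signal in human lymphoblastoid LYMP1-003 cells treated 24 hr at 37 C in complete culture medium.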

[13] = Cell Viability - LYMP1-003 - Assay at 40 hr (AID 964); conditions: LYMP1-003 lymphoblastoid viability; series mostly up to 92.2 µM; also: nearly all actives have a fitted effect of over 60% in size
Procedure, shortened: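 Luminescent ATP signal (CellTiter-Glo) served as the viability read-out after 40 hr compound treatment of human lymphoblastoid LYMP1-003 cells at 37 C. Decreases in ATP were fitted with the Hill equation to give AC50.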

[14] = Cell Viability - LYMP2-003 (AID 965); conditions: LYMP2-003 lymphoblastoid cell viability; series mostly up to 92.2 µM;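 also: cells exposed to compounds for 24 h before reading; nearly all actives have a fitted effect of over 50% in size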
Procedure, shortened: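 Human lymphoblastoid cells (2500/well) were pre-incubated 5 hr at 37 C, then exposed to compounds over a concentration range for 24 hr at 37 C. Intracellular ATP was read by CellTiter-Glo luminescence; AC50 came from Hill-equation fits.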

[15] = Cell Viability - LYMP2-004 (AID 966); conditions: LYMP2-004 lymphoblastoid cell viability, qHTS; series mostly up to 92.2 µM; also: nearly all actives have a fitted effect of over 65% in size
Procedure, shortened: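 qHTS cytotoxicity: human lymphoblastoid line, 24 hr compound treatment, 37 C, complete medium. Viability read as cellular ATP via luciferase luminescence; tetraoctylammonium bromide served as positive control.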

[16] = Cell Viability - LYMP2-005 (AID 967); conditions: LYMP2-005 lymphoblastoid cell viability; series mostly up to 92.2 µM
Procedure, shortened: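 CellTiter-Glo luminescence (cellular ATP) read-out; LYMP2-005 lymphoblastoid cells, 2500/well, 5 h pre-incubation, then 24 h compound exposure at 37 C in complete medium. Tetraoctylammonium bromide positive control; AC50 by standard Hill fit.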

[17] = Cell Viability - LYMP2-009 (AID 968); conditions: LYMP2-009 lymphoblastoid cell viability; series mostly up to 92.2 µM; also: nearly all actives have a fitted effect of over 55% in size
[18] = Cell Viability - LYMP2-011 (AID 969); conditions: LYMP2-011 lymphoblastoid cells viability; series mostly up to 92.2 µM; also: nearly all actives have a fitted effect of over 60% in size
Procedure, shortened: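 In this qHTS cytotoxicity format, compounds are tested across concentrations on human lymphoblastoid cells in complete medium for 24 hours at 37 C. Viability is taken as cellular ATP measured by luciferase luminescence.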

[19] = Cell Viability - LYMP2-013 (AID 970); conditions: LYMP2-013 lymphoblastoid cells viability; series mostly up to 92.2 µM; also: nearly all actives have a fitted effect of over 55% in size
Procedure, shortened: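 Cytotoxicity is scored as a concentration-dependent drop in intracellular ATP in human lymphoblastoid cells after 24 hr compound exposure at 37 C. ATP is quantified by luciferase luminescence, and AC50 values come from Hill-equation modeling.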

[20] = Cell Viability - LYMP2-015 (AID 971); conditions: LYMP2-015 lymphoblastoid cell viability; series mostly up to 92.2 µM; also: nearly all actives have a fitted effect of over 55% in size
Procedure, shortened: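 Cells are seeded at 2500 per well and incubated 5 hr at 37 C. Compounds are added across a concentration series for 24 hr at 37 C. CellTiter-Glo is added, and luminescence is read after 30 min at room temperature.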

[21] = Cell Viability - LYMP2-017 (AID 972); conditions: LYMP2-017 lymphoblastoid cell viability; series mostly up to 92.2 µM; also: nearly all actives have a fitted effect of over 55% in size
Procedure, shortened: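 Cytotoxicity is scored as a concentration-dependent drop in cellular ATP in a human lymphoblastoid line after 24 hr treatment at 37 C. Values are AC50s from Hill-equation modelling.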

[22] = Cell Viability - LYMP2-021 (AID 974); conditions: LYMP2-021 lymphoblastoid cells viability; series mostly up to 92.2 µM
Procedure, shortened: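 Loss of cellular ATP, measured with a luciferase-based CellTiter-Glo readout, serves as the toxicity signal in human lymphoblastoid cells treated for 24 hours at 37 C. Potency is reported as AC50 from a standard Hill model.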

[23] = Cell Viability - LYMP2-023 (AID 975); conditions: LYMP2-023 lymphoblastoid cell viability; series mostly up to 92.2 µM; also: nearly all actives have a fitted effect of over 55% in size
Procedure, shortened: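 Steps: seed 2500 human lymphoblastoid cells per well, incubate 5 hr at 37 C, add compound for 24 hr at 37 C, add CellTiter-Glo, hold 30 min at room temperature, read luminescence. AC50 derived by Hill modelling.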

Measured: Potency

Chain of Cytochrome P450 3A4 (Homo sapiens) (P08684 whole entry, looked up): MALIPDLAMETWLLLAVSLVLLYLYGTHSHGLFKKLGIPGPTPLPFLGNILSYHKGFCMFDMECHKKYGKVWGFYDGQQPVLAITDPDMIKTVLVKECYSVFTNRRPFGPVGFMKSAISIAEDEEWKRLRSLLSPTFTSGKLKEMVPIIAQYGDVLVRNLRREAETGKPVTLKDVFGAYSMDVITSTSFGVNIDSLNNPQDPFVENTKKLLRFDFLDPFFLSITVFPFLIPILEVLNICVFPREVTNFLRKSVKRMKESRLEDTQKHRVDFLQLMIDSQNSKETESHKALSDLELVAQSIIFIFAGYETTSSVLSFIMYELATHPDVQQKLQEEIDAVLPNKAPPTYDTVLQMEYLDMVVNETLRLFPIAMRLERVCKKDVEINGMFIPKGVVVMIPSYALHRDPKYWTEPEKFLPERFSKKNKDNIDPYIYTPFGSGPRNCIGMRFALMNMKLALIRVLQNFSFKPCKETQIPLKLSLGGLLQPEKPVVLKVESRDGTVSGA

CCOC(=O)c1ccccc1N
inactive: all assays above
